The supplement of paper PMC11417369
Whole data set: some 25,000 sequences, median “ln(normalized median fluorescence intensity)” near 9.7, cut for the highest 2% near 11. What follows is part of a selection rich in the highest values, with near analogues and random picks from the rest.

Test system: PfAP2-HC AP2 domain (GST-tagged)
Test: gcPBM binding intensity (ln(normalized median fluorescence intensity)); higher = stronger DNA binding
Outline: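 GST-fused DNA-binding domains of P. falciparum, expressed in E. coli, were applied at about 25 μg on average for 1 h to an Agilent 4 × 180k array of primer-extended double-stranded 36-bp intergenic genomic probes and negative controls. Binding intensity is the highest Masliner-normalised natural-log median intensity across replicate spots of either probe orientation, measured with Alexa488 anti-GST antibody and a 488 nm scan.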

Sequence | gcPBM binding intensity (ln)
ACATTATATAAAATATGTACATATAAAAAATTCTAT [XGTACX_site1617] | 9.77
TATATATATATTTATACACACACATATATTTATATA [CACACA_site8054] | 10.1
CAAAAAATGAAACACACACACACACCCATAAATAAA [CACACA_site1231] | 10.8
TTATTTTTTAGTAGTACACACTTTTTGTACCTTTTA [CACACA_site4503] | 9.87
CAAGAAACAGTGATACGTACACATATATATATATAT [XGTACX_site3229] | 9.91
TTAAATAAAATAAAAACATGCACACTTTATTTTTTT [TGCATGCA_site719] | 9.74
ATGTACTATGATAATGCATGCAATAATACATTTTTA [TGCATGCA_site318] | 9.6
TAGAAGCATTGACACACACACATACATACACATACA [CACACA_site6802] | 11.2
ATATACTATTAACCACATATGTGTGTTAATTTATAT [GTGCAC_negctrl_site315] | 9.79
CTCCATATGAAACACACACACAAATGAAAAAAATAT [CACACA_site3018] | 11
AAAACAAACGGACACACACACATATATATATATATA [CACACA_site5924] | 10.5
AAAAACCATTGGCACACACACATAATATATAATATA [CACACA_site4903] | 11.4
TAAACAGACATATAAACACACATACATACATACATA [CACACA_site7215] | 10.2
ATATATATATAATAAACACACACATATACATATATG [CACACA_site9145] | 10.5
AGAAAGAAAGAATACACACACACATATATAAATATC [CACACA_site7716] | 10.4
TATGTGAATATAATCACACACAATACGGAAACCCAC [CACACA_site2725] | 9.99
AAATATATATACCACACACACATACCTCTATTTGTA [CACACA_site1854] | 11.1
AATATAAGCAAATACACACACACATATATATATATA [CACACA_site3805] | 10.7
AAAATATATATAACTTGTACATATACATACGTATAT [XGTACX_site4570] | 9.77

Sequence | gcPBM binding intensity (ln)
CCCCTCGAAATAATTTGTACGAATATATTGTCTGTA [XGTACX_site8308] | 9.68
TAAGTATACGCATACACACACACACCCAAAAAAAAA [CACACA_site425] | 10.4
TATAGAAGCGTTCACACACACACATACATACCCATA [CACACA_site4915] | 11.1
TATAGAAGCATTCACACACACACATACATACACATA [CACACA_site1466] | 10.6
ATAATAAGCAAACACACACACACAAAAAAAAAAAAA [CACACA_site720] | 11.6
AAATAAATTAAAATAAATTAAATTAAATTAGCATTA [GTGCAC_negctrl_site531] | 9.52
CATACACGCGGACACACACACACACGCATATATAAC [CACACA_site6427] | 11.2
TAAAACAAAATAACATGTACAAAAAAAAAAAAAAAA [XGTACX_site2915] | 9.24
AAGGATATAACATACACACACACACGGATATAAATA [CACACA_site7867] | 11
AAAATTGAACCTGACAAGGTATTTTATTATTTATTA [TGCATGCA_negctrl_site181] | 9.44
TAGGGATTATACCACACACACATACACATAAATATA [CACACA_site3178] | 10.3
TTTTTTTAAAGAATTATCATAAAATGATTGCATCAT [XGTACX_negctrl_site141] | 9.34
TACACCCATAGACACACACACACGCATAAAAAAAAA [CACACA_site8428] | 11.1
TGAAATACGAATTATTGTACTTATGTGTAAGATGGC [XGTACX_site4472] | 9.71
ATTAAATAAAAAAACACACACATATATACATATATA [CACACA_site3445] | 10.6
TGATCAGATAGACACACACACAAAAAAAAAAAAAAA [CACACA_site7805] | 10.1
TATATATATATATATGCATGTACATATATTTGTTAT [TGCATGCA_site379] | 10.4
TTTTAAAAATCTATATGTACACAATACGTCTATAAA [XGTACX_site5787] | 9.54
AAAACATACATATATACACACATATATATATATATA [CACACA_site1852] | 10.3

Sequence | gcPBM binding intensity (ln)
TATTATATAAAATATTTTATTATATCATCTTCTCTA [XGTACX_negctrl_site319] | 9.44
ATACCTATTTGATGAGTGCATTATCCAATATATGTA | 9.59
TTAAGCCGCAATATGGGTACATAGGAAGAAGGGGAA [XGTACX_site8397] | 9.56
TGTCATGATACATACACACACATACCCATACCCATA [CACACA_site5211] | 10.6
TACAAACAAACACATAGCAATATATGTTATCAAAAA [XGTACX_negctrl_site1] | 9.81
TTTTAAGAAAAAAAATGTACACATGAAAATAGTGAA [XGTACX_site5898] | 9.5
ATAAATACTAGGCACACACACATATAGATTTATATA [CACACA_site7064] | 10.8
TACACAAGCAGACACACACACATATATATATATATA [CACACA_site1270] | 10.2
TATAAAAGGAAACACACACACATATATATATATATA [CACACA_site939] | 10.5
CATAAATACAAATATACACACATATTTATATTTATA [CACACA_site7277] | 9.78
AAAAAAAAAAAAAAAACACACATAAAAATATAATAA [CACACA_site3855] | 9.9
TAGATACAGAAACACACACACACATACATATATACA [CACACA_site3437] | 10.6
CATATAAATAGACACACACACACATATAAATAAATA [CACACA_site7156] | 11.1
GAAATAAGTTAAAATAGTACGTAGTGTTCCTTAAGT [XGTACX_site6557] | 9.81
AAGATAACAAGTAATCAATCTAATTATTAATTATAT [CACACA_negctrl_site1713] | 9.52
TTATGGTATAAAAAAATACACACTTATATATATTCT [CACACA_site488] | 9.72
AGAGTATATAAAGTAACACACAATAAAATAAAATAA [CACACA_site2328] | 10.3
TACACGCATGGACACACACACACACCCATATATATA [CACACA_site4522] | 11
AAAGCACCCAGGCACACACACAAAGGAAAAGAAAAA [CACACA_site232] | 11
